Source: PubChem BioAssay (NCATS)
Results filed as inconclusive are left out. Entries that show only a call come without a potency. The source made the active and inactive calls. Calls come from the whole dose curve; as a rule, active = well fitted inhibition curve with a large enough effect; inconclusive = small, poorly fitted or top-dose-only effect; inactive = flat fitted curve, though single readings scatter. Where a SMILES comes first, the peptide text is derived from it. [ ]: non-standard residue; d: D form. dPhe(4-Cl) = N[C@H](Cc1ccc(Cl)cc1)C(=O)O; d2Nal = N[C@H](Cc1ccc2ccccc2c1)C(=O)O; dCit = NC(=O)NCCC[C@@H](N)C(=O)O; d3Pal = N[C@H](Cc1cccnc1)C(=O)O

The compounds below were run against Calcium and integrin-binding protein 1 (Homo sapiens) (UniProt Q99828) (assay: Primary qHTS for Identification of Calcium Integrin Binding Protein 1 (CIB1) Competitor (AID 1508620;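 note: GST tagged CIB1 binding a fluorescein labelled alphaIIb integrin peptide tracer; top concentration of the series differs between compounds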)). Settings: CIB1-GST / FITC-alphaIIb peptide fluorescence polarization; series mostly up to 114 µM.
Chain of Calcium and integrin-binding protein 1 (Homo sapiens) (Q99828 whole entry, looked up): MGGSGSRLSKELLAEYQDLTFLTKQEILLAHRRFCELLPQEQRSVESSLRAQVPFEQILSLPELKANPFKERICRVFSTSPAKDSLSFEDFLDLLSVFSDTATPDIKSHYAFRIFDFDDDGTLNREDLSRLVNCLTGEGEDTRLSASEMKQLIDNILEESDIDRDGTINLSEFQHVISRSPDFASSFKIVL
Method in brief: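 Fluorescence polarization competition: CIB1-GST (1 uM final) preincubated with compound 15 min at room temperature, then FITC-labeled alphaIIb peptide (100 nM final) added for another 15 min. Polarization read at Ex 480/Em 540.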
With `COc1ncc2cc(C(=O)Nc3cc(C(=O)NCc4cccc(Cl)c4)ccc3Cl)c(=O)[nH]c2n1` the Potency was “inactive”.
`COc1ccc(/C=C/C(=O)O[C@@H]2[C@@H](O)[C@H](C)O[C@@H](O[C@H]3[C@@H]4C=CO[C@@H](O[C@H]5O[C@@H](CO)[C@H](O)[C@@H](O)[C@@H]5O)[C@@H]4[C@@]4(CO)O[C@@H]34)[C@@H]2OC(C)=O)cc1` was tested, and the Potency was “inactive”.
With `CC(C)N(CCCCOCC(=O)NS(C)(=O)=O)c1cnc(-c2ccccc2)c(-c2ccccc2)n1` the Potency was “inactive”.
With `O=C(/C=C\c1ccc(O)cc1)N[C@@H](Cc1ccc(O)cc1)C(=O)O` the Potency was “inactive”.
With `COC(=O)[C@H](O)[C@H]1C(C)(C)[C@H](OC(=O)C(C)C)[C@@]2(O)C(=O)[C@]1(C)C1CC[C@]3(C)C(CC(=O)O[C@H]3c3ccoc3)[C@]13O[C@@H]32` (some centres undefined) the Potency was “inactive”.
For `C[C@H](C(=O)NC1CCCC1)N(C(=O)Cn1nnc(-c2ccc3c(c2)OCO3)n1)C1CCCCC1`, the Potency was “inactive”.
With `COc1cc(Br)c(Nc2nc(-c3c(C)nc4ncccn34)cs2)c(Br)c1` the Potency was “inactive”.
For `CC1(C)CC2=C3C=CC4C5(C)CCC(O)C(C)(C)C5CCC4(C)C3(C)CCC2(C)C(O)C1` (centres undefined), the Potency was “inactive”.
`CC(=O)N[C@H](Cc1ccc2ccccc2c1)C(=O)N[C@H](Cc1ccc(Cl)cc1)C(=O)N[C@H](Cc1cccnc1)C(=O)N[C@@H](CO)C(=O)N[C@@H](Cc1ccc(O)cc1)C(=O)N[C@H](CCCNC(N)=O)C(=O)N[C@@H](CC(C)C)C(=O)N[C@@H](CCCN=C(N)N)C(=O)N1CCC[C@H]1C(=O)N[C@H](C)C(N)=O` (Ac-[d2Nal][dPhe(4-Cl)][d3Pal]SY[dCit]LRP[dA]-NH2) was tested, and the Potency was “inactive”.
